From PubChem
Sampled rows, rich in hits. Any-hit rate of the full collection: about 10%.
Pf growth 48h: P. falciparum growth inhibition at 48 hours (one generation); P. falciparum luciferase growth in erythrocytes, 48 h; Potency, µM (highest dose often 28.7 µM), for inactives: at the highest dose activity change, negative = inhibition, hits mostly inhibitors; 5.9% of 310,000 active; also: % is scaled to controls: 0 for no effect and ±100 for the full control effect
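Firefly luciferase activity from engineered P. falciparum reports growth; inhibitors lower the luminescent signal. Cultures contained 2% hematocrit erythrocytes at 0.1% final parasitemia.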
SARS PLP yeast: SARS-CoV PLP inhibition in yeast. 0.19% of 330,000 active. S. cerevisiae expressing SARS-CoV PLpro, growth rescue. Potency, µM (highest dose often 32.9 µM), inactives show top-dose activity, positive = growth rescue, usual class: activators; calls by dose curve; also: 0% is about no effect; nearly all actives have a fitted effect of over 55% in size
Pf growth 96h: P. falciparum growth inhibition at 96 hours. P. falciparum luciferase reporter growth, 96 h. Potency, µM (doses to about 28.7 µM), inactives show top-dose activity change, negative = inhibition, most hits filed as inhibitors. 6.9% of 320,000 active; also: % is scaled to controls: 0 for no effect and ±100 for the full control effect
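Erythrocytes infected with luciferase-expressing P. falciparum were dispensed at 2% hematocrit and 0.05% parasitemia (final), then incubated with compounds 96 hours at 37 C in 5% CO2. Luminescence after detection reagent addition reported growth.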
NS1 function inh: inhibitors of influenza NS1 protein function | Potency, µM (top dose mostly 46.1 µM), for the others: at the top dose activity, positive = more growth | 0.4% of 270,000 active; calls by dose curve; also: actives are rising curves; nearly all actives have a fitted effect of over 50% in size
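A cell-based growth assay was used: compounds that relieve NS1-induced slow growth of budding yeast raise OD600. Assay medium was yeast nitrogen base with ammonium sulphate and -URA supplement, pH 6.0, with 2% galactose.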
* = called active by the depositor; ? = inconclusive; nt = no result shown; [ ] = dose if it differs, or a comment. Unless noted, calls follow the shape of the dose curve; as a rule, active = well fitted inhibition curve with a large enough effect; inconclusive = small, poorly fitted or top-dose-only effect, or another doubt; inactive = no such curve, though single readings can be large or run the other way. Potency is read from the fitted curve at half-maximal effect.

SMILES	Pf growth 48h	SARS PLP yeast	Pf growth 96h	NS1 function inh
CCN(CC)C(=O)Cn1cc(S(=O)(=O)CC(=O)Nc2ccc(C(N)=O)cc2)c2ccccc21	-7%	-3%	?	7%
C=CCn1c(O)c(N=Nc2ccccc2)c2ccccc21	2%	-7%	-1%	-5%
COC(=O)c1[nH]c2cccc(OC)c2c1NC(=O)CCN1CCN(c2ccccc2OC)CC1	?	5%	-8%	-3%
COCCn1c(=NC(=O)c2ccc(S(=O)(=O)N3CCc4ccccc4C3)cc2)sc2cc(S(N)(=O)=O)ccc21	?	21%	7.4µM*	5%
Cc1ccc(C(=O)N2CCCCC2)cc1S(=O)(=O)N1CCCCCC1	?	-4%	8.3µM*	2%
Nc1nc(NCc2ccco2)nc(Nc2ccccc2)c1[N+](=O)[O-]	-3%	0%	-23%	-4%
CCC(=O)N1CCN(c2ccc(NC(=O)COc3ccc(CC)cc3)cc2)CC1	?	-8%	7%	7%
COc1ccc(CCNC(=O)C23CN(Cc4ccccc4)CC2C(c2ccc([N+](=O)[O-])cc2)=NO3)cc1 (configuration not stated)	5.2µM*	0%	?	2%
O=C(Oc1ccc(Cl)c2cccnc12)c1ccco1	12µM*	-21%	74%	-5%
O=C(Nc1ccc(C(=O)N2CCOCC2)cc1)c1cccc([N+](=O)[O-])c1	5%	1%	?	0%
CCN(CC)CCCNC(=O)CNC(=O)c1nn(-c2ccc(OC)cc2)c(=O)c2ccccc12	-14%	4%	9.3µM*	nt
CO[C@H]1CC[C@@]2(C)[C@@H](CC[C@@H]3[C@@H]2CC[C@@]2(C)[C@H]3C[C@H](C(=O)O)O[C@]23CCCO3)C1	nt	-20%	nt	nt
Cc1cc(C)cc(CC(Cc2nc3ccccc3[nH]2)c2nc3ccccc3[nH]2)c1 (configuration not stated)	2.3µM*	8%	121%	-10%
CCOc1ccc(N2C(=O)c3cccnc3C2Nc2ccc(OC)cc2)cc1 (configuration not stated)	?	-7%	54%	-9%
CCOC(=O)c1cnc(-n2nc(C)cc2C)nc1Nc1cccc(C(=O)O)c1	0%	0%	?	3%
Cc1ccc(N2C(N)=C(C#N)C(c3cccnc3)C3=C2CCCC3=O)cc1 (configuration not stated)	?	-5%	?	-4%
Cc1cccc(C(=O)N2CCC(=O)N(C(COCc3ccccc3)Cc3ccccc3)CC2)c1 (configuration not stated)	-23%	?	13µM*	-9%
CC1Cc2ccccc2N1CC(=O)Nc1ccc2c(c1)OCCCO2 (configuration not stated)	?	6%	12µM*	nt
CCOCCn1c(=NC(=O)c2ccc(S(=O)(=O)N3CCOCC3)cc2)sc2cc(S(N)(=O)=O)ccc21	15µM*	-4%	6.6µM*	1%
COc1ccc(CNC(=O)C23CN(Cc4ccccc4)CC2C(c2ccc([N+](=O)[O-])cc2)=NO3)cc1 (configuration not stated)	6.6µM*	-4%	13µM*	5%
COc1cccc(NC(=O)CSc2nnc(Cc3cccn3C)n2-c2ccc(F)cc2)c1	?	-4%	4.1µM*	9%
COc1ccc(C(=O)NNC(=S)NC(=O)c2cccnc2)cc1	?	0%	24%	-5%
CCOc1ccccc1N1C(=O)CN(Cc2ccc(OC)c(OC)c2)C1=S	1%[0.00184 µM]	-1%	-28%	-3%
CCCc1cnc(NCCNCC(O)COc2ccc(Cl)c(Cl)c2)nc1 (configuration not stated)	?	7%	12µM*	8%
c1ccc2c(CN3CCN(Cc4c[nH]c5ccccc45)CC3)c[nH]c2c1	nt	nt	nt	-5%
SMILES	Pf growth 48h	SARS PLP yeast	Pf growth 96h	NS1 function inh
O=[N+]([O-])c1ccc(CN2C=NS(=O)(=O)c3ccccc32)cc1	-1%	1%	0%	nt
O=C(c1ccc(S(=O)(=O)N2CCCCC2)cc1)N1CCN(CCN2C(=O)c3cccc4cccc(c34)C2=O)CC1	?	2%	3.3µM*	nt
Cn1ncc(Br)c1C(=O)OCC(=O)Nc1nc(-c2ccccc2)cs1	106%	-6%	57%	6%
CC1CC(C)CN(S(=O)(=O)c2ccc(NC(=S)NC(=O)c3ccccc3)cc2)C1 (configuration not stated)	10%	10%	17%	13%
CCC(=O)Nc1ccc(C(=O)NNC(=O)COc2cccc(C)c2)cc1	12%	-10%	63%	4%
CS(=O)(=O)c1ccc(C(=O)OCC(=O)c2ccc(Cl)s2)cc1	21%	-3%	29%	nt
O=C(NCc1n[nH]c(=S)n1-c1ccc(Br)cc1)c1ccc(S(=O)(=O)N2CCOCC2)cc1	41%	0%	?	nt
COc1ccc2sc(-c3ccccc3OC)c(-c3ccc4c(c3)OCCO4)c2c1	10µM*	-2%	2.6µM*	nt
CCCCSCc1[nH]c(=O)[nH]c1C(=O)CCCCC(=O)OCC	-15%	-1%	-23%	2%
Clc1ccc(-c2nc(/C=N/N3CCOCC3)c3ccccn23)cc1	61%	1%	157%	nt
CC1=CC(=O)c2ccccc2C1=O	?	-24%	15µM*	-22%
COc1ccc(OC)c(Nc2nc(-c3sc(C)nc3C)cs2)c1	15µM*	-14%	-17%	-52%
C#C[C@]1(OC(C)=O)CC[C@H]2[C@@H]3CCC4=C/C(=N/O)CC[C@@H]4[C@H]3CC[C@@]21CC	-11%	nt	0.95µM*	nt
CC1Cc2ccccc2N1C(=O)COC(=O)c1ccc(N(C)C)cc1 (configuration not stated)	?	-3%	?	nt
CCOC(=O)c1c(NC(=O)COc2ccccc2F)sc2c1CC(C)(C)NC2(C)C	12µM*	-10%	?	nt
CCNC(=O)CC1C(=O)N(c2ccccc2)C(=O)N1CCOC (configuration not stated)	30%	2%	11%	0%
COc1ccc(NC(=O)c2oc3ccccc3c2NC(=O)C2CC2)cc1OC	?	-2%	12µM*	-13%
c1ccc2c(c1)ncn2CCCOc1ccc2c(c1)CCC2	nt	2%	13µM*	-93%
Cc1noc(C)c1COC(=O)Cc1ccc(Br)cc1	-12%	6%	0%	nt
Cc1nonc1C(=O)N/N=C/c1ccc([N+](=O)[O-])o1	?	-1%	?	nt
CN1CCN(CCCNC(=O)C2CCN(c3nnc(-n4cccc4)s3)CC2)CC1	-5%	0%	10%	13%
N[C@@H](Cc1c[nH]c2cc([N+](=O)[O-])ccc12)C(=O)O	nt	nt	nt	0%
COC(=O)C1CCN(S(=O)(=O)c2cc3c4c(c2)CCN4C(=O)CC3)CC1	-7%	-11%	33%	nt
COc1cccc2c1C(=O)C=C(C)C2=O	?	-79%	15µM*	-32%
CCCn1c(SCC(=O)N2CCN(S(=O)(=O)c3ccc(Cl)cc3)CC2)n[nH]c1=O	10µM*	1%	?	-4%
Cc1cc(Cl)c(OCCOCCN2CCC(C)CC2)c(Br)c1	?	1%	12µM*	-5%
CCOC(=O)c1cnc(-n2nc(C)cc2C)nc1NNc1nc(-c2ccccc2)cc(-c2ccccc2)n1	1.5µM*	6%	?	?
Cc1cccc(NC(=O)C2CCN(S(=O)(=O)c3c(C)nn(C)c3C)CC2)n1	9%	6%	?	-2%
